Publication PMC7819943, “Rice protein-binding microarrays: a tool to detect cis-acting elements near promoter regions in rice”
Over roughly 68,000 sequences, “fluorescence intensity (a.u.)” has its median near 9,100; the highest 2% begin near 16,000. This excerpt belongs to a sample that is enriched for the highest values.

Biological target: OsWRKY34 (Oryza sativa, UniProt Q0JBA9 1-250)
Experiment: protein-binding microarray (RPBM); PBS, 2% BSA, 51.3 ng/ul salmon testes DNA, 50 uM zinc acetate, 200 nM TF, 25 C, 1 h; high values mean tight binding
Settings: protein: recombinant; tags: N-terminal polyhistidine and DsRed monomer fusion (pET32a); label: CyDye5-dUTP incorporated in the synthesized complementary strand; 3' TTTTT single-stranded linker to array surface; dsDNA, one strand shown
Summary of the method: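 For the binding signal, per-feature fluorescence intensity was read in arbitrary units on an Axon 4000B scanner. Before scanning, a 2% BSA-blocked custom Agilent array made double-stranded with Cy5-dUTP was washed after 1 h at 25 °C with 200 nM protein and 50 µM zinc acetate. The proteins were Ni–NTA-purified transcription factors with N-terminal polyhistidine and DsRed fusions, expressed in E. coli BL21-CodonPlus.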

Chain of OsWRKY34 (Q0JBA9 entry or part of it): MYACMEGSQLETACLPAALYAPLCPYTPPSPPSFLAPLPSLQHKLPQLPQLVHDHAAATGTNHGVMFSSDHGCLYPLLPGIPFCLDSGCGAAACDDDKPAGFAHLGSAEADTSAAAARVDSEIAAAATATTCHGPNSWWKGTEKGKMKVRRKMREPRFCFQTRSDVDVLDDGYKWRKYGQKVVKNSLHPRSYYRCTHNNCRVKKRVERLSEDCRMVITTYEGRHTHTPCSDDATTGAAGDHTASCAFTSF

In order of rising binding signal:
1. GCGAACCGCGAATACAATAGCCGGCGCCCCGCGCGTACACCGGAGTCACCTAGTGCAG  8070 fluorescence intensity (a.u.)
2. GTATTATTGTCCCTTACATTGCTAACTCAATGTTGTATTACGGAGTCACCTAGTGCAG  8130 fluorescence intensity (a.u.)
3. GCGGATTTCCTTTCTAAACGTGCCAACGATGTGTTCTTGTCGGAGTCACCTAGTGCAG  8250 fluorescence intensity (a.u.)
4. TTTCTTGGTCTTTGGGTTAAATGTGGTTATGCCTTATATTCGGAGTCACCTAGTGCAG  8260 fluorescence intensity (a.u.)
5. ATAGGAGGGGTCATATTAGTAGGGTTTTTTTTGGACGGAGCGGAGTCACCTAGTGCAG  8260 fluorescence intensity (a.u.)
6. AATTTCGGAAGGGTTGGTTTAGGCAGTAATATTCTCCATTCGGAGTCACCTAGTGCAG  8280 fluorescence intensity (a.u.)
7. GAGTCATAGTAGTGTAGTAGTGGGTCAACTCAGTCAAGTCCGGAGTCACCTAGTGCAG  8290 fluorescence intensity (a.u.)
8. CAAAACAGAAGAGCCAGGTTAGTTTAGTTGGTCATATTCACGGAGTCACCTAGTGCAG  8310 fluorescence intensity (a.u.)
9. CAGCGGAGAGCGGCGGCGGCGAGTAGGATGGGGTTTGATTCGGAGTCACCTAGTGCAG  8380 fluorescence intensity (a.u.)
10. CACTACCTCAGTATTCTCTACTACTACTCTTTTCTCAGAGCGGAGTCACCTAGTGCAG  8470 fluorescence intensity (a.u.)
11. ATCCTGATCAGATTCTGAACTCCTTTTCTCTCTGCGCCCACGGAGTCACCTAGTGCAG  8480 fluorescence intensity (a.u.)
12. TCCTCGCGACCTTAATTTACTCCTCCAATGGCCGCCGCTGCGGAGTCACCTAGTGCAG  8600 fluorescence intensity (a.u.)
13. CGGTTTCGTTTGAGATTTTTTTTTGGTGGTTTTGATTTCGCGGAGTCACCTAGTGCAG  8640 fluorescence intensity (a.u.)
14. TAGGTGGTGTTTGGTTTATGGATCAGGTGGGTTGGGTTGGCGGAGTCACCTAGTGCAG  8740 fluorescence intensity (a.u.)
15. GTCTTATTGTGGTTGGGAGTTTAACGGTGTACCGAAGAAACGGAGTCACCTAGTGCAG  8780 fluorescence intensity (a.u.)
16. GTTTACATGTGTAGATCTAATGATGCGTTCAATCTAGTTTCGGAGTCACCTAGTGCAG  8860 fluorescence intensity (a.u.)
17. TTCTCCCTTTATTTTTGTTTATATAATTTCCAGATCAAAGCGGAGTCACCTAGTGCAG  8890 fluorescence intensity (a.u.)
18. GTTACTGCACATTGACCATCGCGTTACTGCACCGTTCTGCCGGAGTCACCTAGTGCAG  8940 fluorescence intensity (a.u.)
19. TTTTTACAACCCTGCGATTCAGATAGACCTTACCATTTTTCGGAGTCACCTAGTGCAG  8940 fluorescence intensity (a.u.)
20. GCCGCCGCCCGCCGCCGCCGAGACCGACCCGACCACGATGCGGAGTCACCTAGTGCAG  8960 fluorescence intensity (a.u.)
21. GGCGAGTGGCGGATTTGTTTTTGGTTTGTTTTTGAGTTTGCGGAGTCACCTAGTGCAG  9060 fluorescence intensity (a.u.)
22. GTTTATTGTATTTGGAGTAAGTGATTGTAACTTTTTTTTACGGAGTCACCTAGTGCAG  9200 fluorescence intensity (a.u.)
23. AGCCATCCGGCCGCGGCCCGTCACAGGTAACTAGTCATTTCGGAGTCACCTAGTGCAG  9260 fluorescence intensity (a.u.)
24. CGGTGGACTGGTGGTTTTTGCGGGGTTGCAGAATTTGGTGCGGAGTCACCTAGTGCAG  9390 fluorescence intensity (a.u.)
25. ACTACTCACTCTTCATTGCTTTTTTTTTTCTCTCTCTAGCCGGAGTCACCTAGTGCAG  9600 fluorescence intensity (a.u.)
26. GTGGCCTTTGGGAGCGGTGACCTGCTGCTCCATCCTTCATCGGAGTCACCTAGTGCAG  9620 fluorescence intensity (a.u.)
27. GGTAAAACATGTTGGATTTTATTTTGGTGGGATGTGCAATCGGAGTCACCTAGTGCAG  9620 fluorescence intensity (a.u.)
28. CACGTCGCCTCGTTTCTTGCCTCGCCGCTCGTCACTCGGCCGGAGTCACCTAGTGCAG  9810 fluorescence intensity (a.u.)
29. AATATGTGGGTGATTTGTTGTAATGGAGTATGTGGTGGAGCGGAGTCACCTAGTGCAG  10000 fluorescence intensity (a.u.)
30. TTGACTGGGTTTTTCTTTTTTTTTTCTGTTTTGTTGTTTGCGGAGTCACCTAGTGCAG  10100 fluorescence intensity (a.u.)
31. TCTTCGTCGACACCACCCCAGCCGGTGTCCCCACGCGCTCCGGAGTCACCTAGTGCAG  10100 fluorescence intensity (a.u.)
32. CGCCGCCATTTCCGCCTCTTCTTCTCTTAAACAAAAAGCCCGGAGTCACCTAGTGCAG  10200 fluorescence intensity (a.u.)
33. GCCGCCGCCTCGCTCCCCATGGCGTCCGTACACTCCGGCGCGGAGTCACCTAGTGCAG  10300 fluorescence intensity (a.u.)
34. TTCCCACCGCTGCCGCTCGTCCCGTCTCACCGATCCCTCCCGGAGTCACCTAGTGCAG  10300 fluorescence intensity (a.u.)
35. GATAGTTGAGGGGTCGAGATTTTTGGTATTGCGGATTGGGCGGAGTCACCTAGTGCAG  10400 fluorescence intensity (a.u.)
36. TCCTGTGTTTTTTCTGTGTTTTGCAATCCTCTGTTTTACACGGAGTCACCTAGTGCAG  10900 fluorescence intensity (a.u.)
37. CGCTGTATTTTGTTGGGATCACCTGTACATTTCTTCACAACGGAGTCACCTAGTGCAG  10900 fluorescence intensity (a.u.)
38. TTTGATCTTGTGGTGGTTTGGGTGATCGGTGGCGATGGGGCGGAGTCACCTAGTGCAG  11000 fluorescence intensity (a.u.)
39. AACTTGGTGGGTTTGGTTTTGCTCTTTCTGTTGACCAAGCCGGAGTCACCTAGTGCAG  12000 fluorescence intensity (a.u.)
40. GATCTGACCGGATTTTGCGGTGGGGTTTTCTTTTTTGGGTCGGAGTCACCTAGTGCAG  12200 fluorescence intensity (a.u.)
41. CCAGTTTGTATCTCATGTATTGGGCCTCGAAATCTGGTATCGGAGTCACCTAGTGCAG  12200 fluorescence intensity (a.u.)
42. GGTGGTCTTCTTTTTTTGCGGTGGAGTTGGATTTGGGTTGCGGAGTCACCTAGTGCAG  13000 fluorescence intensity (a.u.)
43. CGGTGGTGGTGGTGGTGCCTTGGCTAGTTTGGCCGGCGCGCGGAGTCACCTAGTGCAG  14300 fluorescence intensity (a.u.)
44. TGGGGTTCTTGTTTTTCTTTTCCGGGATCTTTGGGTGATGCGGAGTCACCTAGTGCAG  15900 fluorescence intensity (a.u.)
45. GAGGGGTTTCATTGTTATTTTTGGGTAATCCAAATTTACACGGAGTCACCTAGTGCAG  16300 fluorescence intensity (a.u.)
46. GAGTAGGATGGGGTTTGATTTTGGGGTTCGTGGGGTCGAGCGGAGTCACCTAGTGCAG  17100 fluorescence intensity (a.u.)
47. CTACTACTCTTTTCTCAGAGCTAGTGAGGGGCGGGCGGGCCGGAGTCACCTAGTGCAG  17500 fluorescence intensity (a.u.)
48. GGTGGGTTGGGCCGTGATTTGTATGGACTTTATTTGTAAGCGGAGTCACCTAGTGCAG  19000 fluorescence intensity (a.u.)
49. CTTGGCTTGGTTTGGTTTGGTGTTTGATCACGCGGTGGTGCGGAGTCACCTAGTGCAG  20800 fluorescence intensity (a.u.)
50. TTTTTGGGTGGGAGTTGTATTTTTTTAACATGTGGGAAAACGGAGTCACCTAGTGCAG  21300 fluorescence intensity (a.u.)
51. TGGTTTTCTGTTTTCTTGGTTTTGGGTGGTGGCAGTTGACCGGAGTCACCTAGTGCAG  23200 fluorescence intensity (a.u.)
52. GTGGGTGGTTGGTGGTGGTGGTGGTGGTGGTGATCTTTGGCGGAGTCACCTAGTGCAG  23900 fluorescence intensity (a.u.)
53. TATTTTTGGGTTGGGTTTGGGTTGGGTTGGGTCGAGTTGGCGGAGTCACCTAGTGCAG  26100 fluorescence intensity (a.u.)
54. TGGGGTTTTCTTTTTTGGGTTGGGTTGATCTTTTGGGTGGCGGAGTCACCTAGTGCAG  36600 fluorescence intensity (a.u.)
55. CGATCTTGCCCTGGTTGGTTGGTGGTGGTGGTGGGTTTTGCGGAGTCACCTAGTGCAG  37100 fluorescence intensity (a.u.)
